# Source: the supplement of paper PMC8728848
# The sample as a whole holds a higher share of the strongest signals than the screen did.
# B1: Pwp5 ND (Candida glabrata) (protein)
# chain: MGSSHHHHHHSSGLVPRGSHMASANPVPLTNVCYFPEEYPRQAGFRAITAGLASTILQGSVDELLNYSGLSSLTTQQTTTTTPNFQLPTLPLPTNVYGLTVVPLYLLVQLQGYFVPPVSGQYTFSLENTNDAAIIFFGNPSAFPCGDLSAWPQASADDITVTDGTFPSRTLFLKAGVAYPMRISYYNSLGSGNLAVSFTDPGGTKRTNWNGYIWRYNSCSTCTYT
# Experiments:
# Assay in all cases: glycan array binding signal (z-score within array); higher = stronger binding
# Details in all cases: glycan notation: IUPAC condensed, linker removed
# [1] = target: Gal(b1-4)GlcNAc(b1-3)Gal(b1-4)GlcNAc(b1-3)Gal(b1-4)GlcNAc
# Procedure, shortened: (§1)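 Glycan array data came from 3228 arrays in the Consortium for Functional Glycomics database, and only arrays with an available protein sequence were kept. Glycan names were put into IUPAC-condensed notation, and columns mapping to the same glycan were averaged. The binding signal is a within-array Z-score, averaged across arrays of one protein sequence run at different concentrations or buffers and across linkers. A negative Z-score can be read as non-binding.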
# [2] = target: Gal(b1-4)GlcNAc(b1-3)Gal(b1-4)GlcNAc(b1-3)Gal(b1-4)GlcNAc(b1-2)Man(a1-3)[Gal(b1-4)GlcNAc(b1-3)Gal(b1-4)GlcNAc(b1-3)Gal(b1-4)GlcNAc(b1-2)Man(a1-6)]Man(b1-4)GlcNAc(b1-4)[Fuc(a1-6)]GlcNAc
# Procedure, shortened: as §1
# Gal3S(b1-4)Glc = target: Gal3S(b1-4)Glc
# Procedure, shortened: as §1
# Gal6S(b1-3)GlcNAc = target: Gal6S(b1-3)GlcNAc
# Procedure, shortened: as §1
# [3] = target: GalNAc(a1-3)GalNAc(b1-3)Gal(a1-4)Gal(b1-4)Glc
# Procedure, shortened: as §1
# GalNAc(b1-4)Gal(b1-4)Glc = target: GalNAc(b1-4)Gal(b1-4)Glc
# Procedure, shortened: as §1
# [4] = target: GlcNAc(a1-4)Gal(b1-3)GlcNAc
# Procedure, shortened: as §1
# [5] = target: GlcNAc(b1-2)[GlcNAc(b1-4)]Man(a1-3)[GlcNAc(b1-2)Man(a1-6)]Man(b1-4)GlcNAc(b1-4)GlcNAc
# Procedure, shortened: as §1
# [6] = target: GlcNAc(b1-2)[GlcNAc(b1-6)]Man(a1-6)[GlcNAc(b1-2)Man(a1-3)]Man(b1-4)GlcNAc(b1-4)GlcNAc
# Procedure, shortened: as §1
# [7] = target: GlcNAc(b1-3)Gal(b1-4)GlcNAc(b1-3)Gal(b1-4)GlcNAc(b1-3)Gal(b1-4)GlcNAc(b1-2)[GlcNAc(b1-3)Gal(b1-4)GlcNAc(b1-3)Gal(b1-4)GlcNAc(b1-3)Gal(b1-4)GlcNAc(b1-6)]Man(a1-6)[GlcNAc(b1-3)Gal(b1-4)GlcNAc(b1-3)Gal(b1-4)GlcNAc(b1-3)Gal(b1-4)GlcNAc(b1-2)Man(a1-3)]Man(b1-4)GlcNAc(b1-4)[Fuc(a1-6)]GlcNAc
# Procedure, shortened: as §1
# [8] = target: GlcNAc(b1-3)[GlcNAc(b1-6)]Gal(b1-4)GlcNAc
# Procedure, shortened: as §1
# [9] = target: Man(a1-2)Man(a1-3)[Man(a1-2)Man(a1-6)]Man(a1-6)[Man(a1-2)Man(a1-2)Man(a1-3)]Man(b1-4)GlcNAc(b1-4)GlcNAc
# Procedure, shortened: as §1
# [10] = target: Man(a1-3)[Man(a1-6)]Man(a1-6)[Man(a1-3)]Man
# Procedure, shortened: as §1
# Man(b1-4)GlcNAc = target: Man(b1-4)GlcNAc
# Procedure, shortened: as §1
# [11] = target: Neu5Ac(a2-3)Gal(b1-3)GalNAc6S
# Procedure, shortened: as §1
# [12] = target: Neu5Ac(a2-3)Gal(b1-3)GlcNAc
# Procedure, shortened: as §1
# [13] = target: Neu5Ac(a2-3)Gal(b1-3)GlcNAc(b1-3)GalNAc
# Procedure, shortened: as §1
# [14] = target: Neu5Ac(a2-3)Gal(b1-3)[GlcNAc(b1-6)]GalNAc
# Procedure, shortened: as §1
# [15] = target: Neu5Ac(a2-3)Gal(b1-4)GlcNAc(b1-2)[Neu5Ac(a2-3)Gal(b1-4)GlcNAc(b1-6)]Man(a1-6)[Neu5Ac(a2-3)Gal(b1-4)GlcNAc(b1-2)Man(a1-3)][GlcNAc(b1-4)]Man(b1-4)GlcNAc(b1-4)GlcNAc
# Procedure, shortened: as §1
# [16] = target: Neu5Ac(a2-3)Gal(b1-4)GlcNAc(b1-3)Gal(b1-4)GlcNAc(b1-2)Man(a1-3)[Neu5Ac(a2-3)Gal(b1-4)GlcNAc(b1-3)Gal(b1-4)GlcNAc(b1-2)Man(a1-6)]Man(b1-4)GlcNAc(b1-4)GlcNAc
# Procedure, shortened: as §1
# [17] = target: Neu5Ac(a2-3)Gal(b1-4)GlcNAc(b1-3)Gal(b1-4)GlcNAc(b1-3)[Neu5Ac(a2-3)Gal(b1-4)GlcNAc(b1-3)Gal(b1-4)GlcNAc(b1-6)]GalNAc
# Procedure, shortened: as §1
# [18] = target: Neu5Ac(a2-3)Gal(b1-4)[Fuc(a1-3)]GlcNAc
# Procedure, shortened: as §1
# [19] = target: Neu5Ac(a2-3)Gal(b1-4)[Fuc(a1-3)]GlcNAc(b1-3)GalNAc
# Procedure, shortened: as §1
# [20] = target: Neu5Ac(a2-3)Gal(b1-4)[Fuc(a1-3)]GlcNAc6S
# Procedure, shortened: as §1
# [21] = target: Neu5Ac(a2-6)Gal(b1-4)GlcNAc(b1-2)[Neu5Ac(a2-6)Gal(b1-4)GlcNAc(b1-4)]Man(a1-3)[GlcNAc(b1-4)][Neu5Ac(a2-6)Gal(b1-4)GlcNAc(b1-4)Man(a1-6)]Man(b1-4)GlcNAc(b1-4)GlcNAc
# Procedure, shortened: as §1
# [22] = target: Neu5Ac(a2-6)Gal(b1-4)GlcNAc(b1-3)Gal(b1-4)GlcNAc(b1-3)Gal(b1-4)GlcNAc(b1-2)Man(a1-3)[Neu5Ac(a2-6)Gal(b1-4)GlcNAc(b1-3)Gal(b1-4)GlcNAc(b1-3)Gal(b1-4)GlcNAc(b1-2)Man(a1-6)]GalNAc
# Procedure, shortened: as §1
# [23] = target: Neu5Ac(a2-6)Gal(b1-4)GlcNAc(b1-6)GalNAc
# Procedure, shortened: as §1
# Neu5Ac(a2-8)Neu5Ac = target: Neu5Ac(a2-8)Neu5Ac
# Procedure, shortened: as §1
# [24] = target: Neu5Ac(a2-8)Neu5Ac(a2-3)[GalNAc(b1-4)]Gal(b1-4)Glc
# Procedure, shortened: as §1
binder,measurement,setting,value
B1,glycan array binding signal (z-score),[1],-0.555
same,glycan array binding signal (z-score),[2],3.19
same,glycan array binding signal (z-score),Gal3S(b1-4)Glc,-0.405
same,glycan array binding signal (z-score),Gal6S(b1-3)GlcNAc,-0.366
same,glycan array binding signal (z-score),[3],-0.548
same,glycan array binding signal (z-score),GalNAc(b1-4)Gal(b1-4)Glc,0.779
same,glycan array binding signal (z-score),[4],-0.557
same,glycan array binding signal (z-score),[5],-0.667
same,glycan array binding signal (z-score),[6],3.15
same,glycan array binding signal (z-score),[7],1.57
same,glycan array binding signal (z-score),[8],-0.152
same,glycan array binding signal (z-score),[9],-0.293
same,glycan array binding signal (z-score),[10],5.77
same,glycan array binding signal (z-score),Man(b1-4)GlcNAc,-0.41
same,glycan array binding signal (z-score),[11],-0.411
same,glycan array binding signal (z-score),[12],0.287
same,glycan array binding signal (z-score),[13],0.055
same,glycan array binding signal (z-score),[14],-0.173
same,glycan array binding signal (z-score),[15],13
same,glycan array binding signal (z-score),[16],-0.247
same,glycan array binding signal (z-score),[17],4.41
same,glycan array binding signal (z-score),[18],-0.271
same,glycan array binding signal (z-score),[19],-0.138
same,glycan array binding signal (z-score),[20],0.989
same,glycan array binding signal (z-score),[21],-0.613
same,glycan array binding signal (z-score),[22],3.34
same,glycan array binding signal (z-score),[23],3.96
same,glycan array binding signal (z-score),Neu5Ac(a2-8)Neu5Ac,0.246
same,glycan array binding signal (z-score),[24],0.315
